Source: the supplement of paper PMC10338343
± gives the standard deviation.
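Further: 1 nM active piRISC with 0.1 nM target library at 33 °C single turnover.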

The sequences below were run on MILI (PIWIL2) piRISC loaded with piRNA #1 (26 nt) (assay: pre-steady-state target cleavage rate (min^-1); guide: piRNA #1 5'p-UGAGGUAGUAGGUUGUAUAGUAUCCA; MIWI and MILI are mouse PIWI proteins and EfPiwi is from a freshwater sponge; tags in brackets are library labels; higher = faster piRNA-guided slicing of the target). Settings: auxiliary factor: 500 nM mouse GTSF1.
Method in brief: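 Reactions were run for 0–8 or 0–960 min at 33 °C in HEPES–potassium acetate buffer, combining 1 nM active affinity-purified piRISC with one synthetic guide, […] transcribed, DNA-blocked target RNA library and, in some cases, 500 nM GTSF1 partner protein. Sequencing of uncleaved targets followed, with normalisation to depth and to weakly complementary targets. Three trials were pooled, k3 was capped at 0.0001 min^-1, and the pre-steady-state cleavage rate was taken from a burst-and-steady-state fit.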
With GGAGACCUAUCUAAACAACCUACUACGUCA the “pre-steady-state target cleavage rate” value was 0.0213 ± 0.0039. GGAGACCUAUGAUAACAACCUACUUCCUCA was tested, and the “pre-steady-state target cleavage rate” value was 0.00353 ± 0.0025. GGAGACCUAUGAUUACAACCUACUACUUCA was tested, and the “pre-steady-state target cleavage rate” value was 0.00418 ± 0.0024. In the case of GGAGACCUUACAAUACAACCUACUACCUGA, the “pre-steady-state target cleavage rate” value is reported as 0.0872 ± 0.013. For GGAGACCUAUGAUUACAUCCUACUACCUCA, the “pre-steady-state target cleavage rate” value was 0.0102 ± 0.0027. With GGAGAGGAUACUAUAGAACCUUCUACCUCA the “pre-steady-state target cleavage rate” value was 0.00389 ± 0.0026. With GGAGACCAUAGUAUAGAACCUACUACCUCA the “pre-steady-state target cleavage rate” value was 0.105 ± 0.011. GGAGACCUAUGAAUACAUCCUACUACCUCA was tested, and the “pre-steady-state target cleavage rate” value was 0.012 ± 0.0031. For GGAGACCUAUGAUAUGAAACUACUACCUCA, the “pre-steady-state target cleavage rate” value was < 0.0001. In the case of GGAGACGAUACUAUAGAACCUACUACCACA, the “pre-steady-state target cleavage rate” value is reported as 0.0976 ± 0.015. For GGAGACCUUACUAAACUACCUACUACCUCA, the “pre-steady-state target cleavage rate” value was 0.104 ± 0.013. For GGAGACCUAUCUAUACAAGCUACUUCCUCA, the “pre-steady-state target cleavage rate” value was 0.164 ± 0.015. For GGAGUGGAUACUUAACAACCUACUACCUCA, the “pre-steady-state target cleavage rate” value was 0.157 ± 0.0088. For GGAGACCUAACAUUACAACCUACUACCUCA, the “pre-steady-state target cleavage rate” value was 0.0283 ± 0.0089. In the case of GGAGACCUUUCUAUACAACCUACAACCUCA, the “pre-steady-state target cleavage rate” value is reported as 0.0806 ± 0.01. With GGAGACCUAUGUAUACUACCUACUAGCUCA the “pre-steady-state target cleavage rate” value was 0.0108 ± 0.0031. In the case of GGAGACCUAUGAAUACAAUCUACUACCUCA, the “pre-steady-state target cleavage rate” value is reported as 0.00544 ± 0.0022. For GGAGACCUAUGAUAACAACCUACAACCUCA, the “pre-steady-state target cleavage rate” value was 0.00456 ± 0.0024. For GGAGACCAUACAAUACAACCAACUACCUCA, the “pre-steady-state target cleavage rate” value was 0.00736 ± 0.0032. In the case of GGAGACCUAUCUAUACAACCUACUACGACA, the “pre-steady-state target cleavage rate” value is reported as 0.0627 ± 0.01. In the case of GGAGACCUAUGUAUGCAACCUACUACCUCA, the “pre-steady-state target cleavage rate” value is reported as 0.0637 ± 0.0095. In the case of GGAGACCUUACUAUAUCAACCUACUACCUCA, the “pre-steady-state target cleavage rate” value is reported as 0.0609 ± 0.0086. For GGAGACCAUACUAUACAAGCUACUACCACA, the “pre-steady-state target cleavage rate” value was 0.32 ± 0.02. In the case of GGAGACCUUACUAUUCAUCCUACUACCUCA, the “pre-steady-state target cleavage rate” value is reported as 0.231 ± 0.018.
